Shown is part of a subset that was picked to be rich in hits.
AmpC inh detg – qHTS Inhibitors of AmpC Beta-Lactamase (assay with detergent); AmpC hydrolysis of nitrocefin, absorbance 480 nm, 0.01% Triton; Potency, µM (top dose mostly 114 µM), without a hit: at the top dose activity change, negative = inhibition, actives largely listed as inhibitors; actives 0.041% (n = 370,000); AID 485294, 2010;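 note: potency is the fitted concentration of half-maximal effect; 0% = no-compound wells and -100% = no-enzyme wells; nearly all actives have a fitted effect of over 25% in size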
Target sequence (P00811 whole entry, looked up): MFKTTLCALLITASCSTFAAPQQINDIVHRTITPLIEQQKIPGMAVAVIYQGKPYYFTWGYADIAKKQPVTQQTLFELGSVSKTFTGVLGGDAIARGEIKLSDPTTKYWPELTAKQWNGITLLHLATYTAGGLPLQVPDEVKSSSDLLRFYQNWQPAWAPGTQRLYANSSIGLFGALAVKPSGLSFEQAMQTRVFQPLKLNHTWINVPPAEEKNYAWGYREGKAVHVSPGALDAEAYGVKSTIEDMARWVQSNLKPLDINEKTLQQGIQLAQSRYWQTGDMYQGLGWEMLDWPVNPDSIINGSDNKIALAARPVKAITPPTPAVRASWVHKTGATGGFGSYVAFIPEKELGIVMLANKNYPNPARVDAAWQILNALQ
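AmpC (5.3 nM in the dispensed reagent) in 20 mM phosphate pH 7.0 with 0.01% (detergent screen) or 0.0001% Triton X-100 was preincubated with compounds for 15 min at room temperature. Nitrocefin was then added from an 800 uM solution, and hydrolysis was followed at 480 nm.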
AmpC inh no detg – qHTS Inhibitors of AmpC Beta-Lactamase (assay without detergent). Potency, µM (titrated, usually from 57.1 µM), inactives show at the top dose activity change, negative = inhibition, hits mostly inhibitors. AID 485341, 2010. P00811. actives 0.52% (n = 330,000). AmpC nitrocefin hydrolysis, absorbance 480 nm, 0.0001% Triton;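 note: potency is the fitted concentration of half-maximal effect; plate controls were no compound for no effect and no enzyme for full effect; nearly all actives have a fitted effect of over 20% in size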
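20 mM phosphate pH 7.0 + 0.01% (detergent screen) or 0.0001% Triton X-100; 5.3 nM AmpC reagent; cpd preinc 15 min RT; nitrocefin (800 uM stock) to start; A480 q20 s × 4 min; Activity was normalised to no-enzyme and no-compound control wells.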
SARS PLpro yeast – qHTS of Yeast-based Assay for SARS-CoV PLP; Potency, µM (titrated, usually from 32.9 µM), for the others: at the highest dose activity, positive = growth rescue, hits mostly activators; S. cerevisiae expressing SARS-CoV PLpro, growth rescue; AID 485353, 2010; actives 0.19% (n = 330,000); calls by dose curve; note: potency is the fitted concentration of half-maximal effect; 0% is about no effect; nearly all actives have a fitted effect of over 55% in size
AMA1-RON2 inh – qHTS for Inhibitors of AMA1-RON; Towards Development of Antimalarial Drug Lead: Primary Screen. actives 0.2% (n = 360,000). Potency, µM (doses to about 58.2 µM), for inactives: top-dose activity change, negative = inhibition, most hits filed as inhibitors. AlphaScreen AMA1-biotinylated RON2 peptide binding. AID 720542, 2013;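 note: potency is the fitted concentration of half-maximal effect; 0% = vehicle wells and -100% = peptide control; nearly all actives have a fitted effect of over 45% in size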
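AMA1 (3D7) with his tag at 25 nM final met compounds first, then biotinylated RON2 peptide at 25 nM; detection used donor plus acceptor beads, 10 µg/mL apiece, read by AlphaScreen after 30 min at room temperature.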
Shiga toxin inh – A qHTS for Small Molecule Inhibitors of Shiga Toxin; Vero cells, Shiga toxin protein synthesis inhibition reporter; inhibition, % at 38.7 µM; actives 9.2% (n = 290,000); in the data active = inhibition mostly above about 28%, no sharp cut-off; inactive = mostly below about 43%; note: 0% is about no effect
Cycloheximide cs – Cycloheximide Counterscreen for Small Molecule Inhibitors of Shiga Toxin; cell reporter, cycloheximide protein synthesis inhibition counterscreen; actives 12% (n = 300,000); max response, %; in the data active = max response mostly above about 13%, no sharp cut-off; inactive = mostly below about 14%; note: read at 38.3 µM for the half of the compounds with a filed dose; 0% is about no effect
Active calls of the source: *; ? = inconclusive; · = no result shown; + = active, no number; [ ] = remark or other dose. Unless noted, calls come from the whole dose curve; as a rule, active = well fitted curve in the direction sought with a large enough effect; inconclusive = small, poorly fitted or top-dose-only effect, or another doubt; inactive = no such curve, though single readings can be large; an effect the other way counts as inactive or inconclusive.

SMILES | AmpC inh detg | AmpC inh no detg | SARS PLpro yeast | AMA1-RON2 inh | Shiga toxin inh | Cycloheximide cs
Cc1sc2nc(CN(Cc3cccs3)C(=O)NC3CCCCC3)[nH]c(=O)c2c1C | 35.5µM* | -8.9% | -9.8% | -10.7% | -17.5 | 1.9
Cc1ccccc1-c1nc(CSc2nc3c(c(=O)[nH]2)CCC3)c(C)o1 | ? | -27.1% | 18.2% | -1.2% | -17.9 | -5.3
O=C(COC(=O)c1ccc2ccccc2c1O)NCC(F)(F)F | 2.8% | -19.9% | -1.9% | -3.4% | 69.3* | 22.3*
COc1cccc(N(C(=O)C2CSC(=O)C2)C(C(=O)NC(C)(C)C)c2ccncc2)c1 (centres undefined) | 1.2% | 20.7% | 0.6% | 13.2% | 17.2 | -5.4
C/C(=N\NC(=O)c1c(Cl)c(C)nn1C)c1ccc(NC(=O)COc2ccc(Cl)cc2C)cc1 | ? | 64.0% | 3.2% | 0.9% | -8.4 | -0.6
Cn1ccs/c1=N\C(=O)Nc1cccc(Cl)c1 | -0.4% | -13.6% | -3.8% | -1.2% | 71.4* | 41.8*
Cc1cc(OCC(=O)N(Cc2ccc(N(C)C)cc2)CC2CCCO2)ccc1Cl (centres undefined) | 16.1% | · | · | · | · | ·
Cc1cc(Nc2ccccc2)n(-c2ccccc2)n1 | 0.2% | -5.9% | -2.5% | -1.1% | -11.2 | -2.7
CCn1cc(CNC(=O)c2ccc3nc(Cc4ccccc4F)oc3c2)cn1 | -12.9% | 63.4% | -1.2% | -1.3% | 38.2 | 31.7*
CCCN1CCC(=O)N(CCSc2ccccc2)CC1 | -0.1% | -6.9% | 7.2% | 5.2% | 44.4* | 40.3*
O=C(NCc1cccs1)Nc1ccc(Cl)cc1 | -12.4% | -41.3% | 3.2% | -9.3% | 60.8* | 45.4*
Cc1ccccc1CC1(CO)CCCN(C(=O)CCCN2CCCCC2=O)C1 (centres undefined) | -8.4% | 80.4% | 0.9% | -4.3% | 44.1 | 17.4*
Cc1ccc2nc(/C(C#N)=C\c3ccc(N4CCOCC4)o3)[nH]c2c1 | -4.0% | 52.8% | 2.7% | 51.9% | 46.6* | 46.4*
Cn1c(CNc2nc3ccccc3n2CCN2CCCCC2)nc2ccccc21 | -8.2% | -36.3% | -2.1% | 16.5% | -4.9 | -3.7
COc1ccc(Br)cc1C(=O)Nc1ccc(O)cc1 | ? | -17.3% | -7.9% | 1.7% | 41.1* | 17.3*
CC(C)Oc1cccc(C(=O)C2CCCN(Cc3ccon3)C2)c1 (centres undefined) | -0.2% | 43.4% | -0.6% | -0.9% | 24.5 | 8.4*
CO/N=C/c1ccc(N2CCCC2)c([N+](=O)[O-])c1 | ? | -6.9% | -1.2% | ? | 52.7 | 31.2*
CCOC(=O)N1CCN(C(=O)c2cc(COc3c(F)cccc3F)on2)CC1 | 5.4% | 62.8% | 2.3% | -3.3% | 129.2* | 73.7*
O=C(N/N=C\c1cc([N+](=O)[O-])ccc1N1CCOCC1)c1ccccn1 | -8.1% | -7.5%[2.29 µM] | 5.2% | 47.3% | -8.5 | 3.1
NC1=NC(=O)/C(=C/c2ccsc2)S1 | -0.5% | -24.1% | -0.5% | 6.3% | -2.9 | -1.2
Cc1ccc(NC(=O)c2cccc3ccccc23)cc1 | 3.5% | -13.0% | -2.1% | 10.6% | 172.8* | 32.5*
COc1cc(CNc2ccc3[nH]c(=O)[nH]c3c2)ccc1OCc1cccc(C)c1 | 0.7% | -30.2% | 3.0% | -0.3% | 37.2 | 21.2*
O=C(Nc1cccc(Cl)c1)Nc1csc([N+](=O)[O-])c1 | 8.5% | -52.2% | -7.5% | -27.2% | 46.2* | 15.5*
O=C(O)CCCC(=O)NCCCc1ccccc1 | -0.3% | -1.1% | 6.4% | 1.4% | -2.2 | -3.7
O=C1c2ccccc2C(=O)N1c1ccc(Cc2ccncc2)cc1 | -0.6% | -2.9% | 6.7% | -1.2% | 37.6 | 14.8*
SMILES | AmpC inh detg | AmpC inh no detg | SARS PLpro yeast | AMA1-RON2 inh | Shiga toxin inh | Cycloheximide cs
CC(C)(C)n1ncc2c(=O)n(Cc3c(F)cccc3Cl)cnc21 | -1.2% | -11.0% | -4.2% | 9.2% | 52.0 | 15.9*
Cc1ccc2nc(-c3cccc(S(=O)(=O)N(C)C)c3)cn2c1 | 2.1% | -11.3% | 2.0% | 2.3% | + | 53.9*
COC(=O)c1ccc(OC(=O)/C=C/c2ccco2)cc1 | -6.1% | -6.1% | 2.4% | -8.4% | 36.2* | 26.5*
O=C(CSc1n[nH]c(-c2ccccc2F)n1)Nc1cc(F)ccc1F | 3.3% | -27.4% | 5.6% | -5.0% | · | ·
O=C(Nc1ccc2c(c1)OCCO2)c1ccc(Cl)cc1 | ? | -14.3% | -4.7% | 0.0% | 41.6 | 28.1*
CC(/C=N/Nc1nnc(C)c(=O)[nH]1)=C\c1ccccc1 | -4.1% | -12.1% | -14.7% | 1.4% | 81.2* | 26.3*
COc1ccc(CCNC(=O)C2CCN(C(=O)c3cccs3)CC2)cc1 | 0.5% | -7.0% | 3.4% | -8.2% | -1.7 | 1.6
COc1ccc(-c2cc3ncc(C(C)=O)c(C)n3n2)cc1 | -10.6% | -8.3% | 0.9% | -1.1% | 68.3* | 27.8*
CCN(CC)CCN(C(=O)c1ccco1)c1nc2cc(C)cc(C)c2s1 | 6.4% | · | · | · | · | ·
O=C(Nc1sc2c(c1C(=O)Nc1cccc(Cl)c1)CCCC2)c1cccs1 | -8.7% | · | · | · | -5.2 | -5.6
CNS(=O)(=O)c1cn(CC(=O)N2CCN(c3ccccc3OC)CC2)cc1S(=O)(=O)NC | -5.3% | · | · | · | · | ·
CN(C)S(=O)(=O)c1ccc(C(=O)Nc2ccccc2OC(F)(F)C(F)F)cc1 | ? | -0.6% | -2.7% | 16.8% | -4.0 | -2.0
O=C(Cc1ccccc1)N/N=C/c1ccc(S(=O)(=O)O)o1 | -3.3% | -12.6% | 0.8% | 8.0% | -2.0 | -1.7
COC(=O)C1=C(C)n2cnnc2NC1c1ccc(Cl)cc1 (centres undefined) | -2.9% | -90.2% | ? | -3.3% | 25.7 | -2.4
CCCCCC(=O)Nc1nc2ccccc2[nH]1 | 2.7% | -33.7% | 11.2% | 32.5% | 62.4* | 32.4*
COC(=O)c1ccc(NC(=O)C(=O)N2CCCC2)cc1 | 1.9% | 0.9% | -2.3% | -11.0% | 76.0* | 38.1
CCNc1nc(NCC)nc(N/N=C/c2cc(OC)c(OC)c(OC)c2)n1 | 0.8% | 77.4% | 1.7% | 59.7% | -5.3 | 0.6
COc1ccc(OCc2cc(C(=O)NCCCc3ccccc3)no2)c(Cl)c1 | -14.0% | -33.4% | -1.5% | 32.0% | 7.0 | 1.6
COc1ccc(NC(=O)C2CCN(S(=O)(=O)c3ccccc3)CC2)cc1 | 1.2% | -11.5% | 4.1% | 11.5% | -3.3 | -5.6

Bioassay records: PubChem BioAssay, National Center for Advancing Translational Sciences (NCATS)
